“And” between values parts separate entries of the source, which are not always exact repeats. Equal values may be shown once. For some assays here: Results with a measured potency or affinity are listed apart. The source holds several records for some structures; these can differ, active in one and inactive in another. The source made the active and inactive calls. Unless noted, no rule for the calls is given here.
Key:
[1] = antimalarial activity against Dd2 strain (AID 2302;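 active = growth inhibition above 50% at the single 2 µM test dose, taken to imply half-maximal potency below 2 µM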;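 also: 0% = DMSO untreated growth and 100% = chloroquine plus artemisinin killed control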); conditions: P. falciparum Dd2 in RBCs, LDH growth readout, 72 h; at 2 µM; stronger effect = higher value
[2] = human hepatoma cell viability loss – ATP luminescence, cytotoxicity control for P. falciparum antimalarial project, primary screen (AID 2303;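 active = inhibition above 50%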;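 also: 0% = DMSO wells and 100% = digitonin-killed cells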); conditions: HepG2 viability, 24-48 h, at 10 µM, stronger effect = higher value
[3] = molecular target: L-lactate dehydrogenase (Plasmodium falciparum (isolate CDC / Honduras)) (UniProt Q27743); assay: PfLDH activity inhibition – cell lysate, 3D7 strain, counter-screen for P. falciparum growth inhibition project (AID 2304);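 also: 0% = vehicle and 100% = reference inhibitor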; conditions: P. falciparum 3D7 crude extract, LDH APAD/NBT absorbance; at 2 µM; stronger effect = higher value
[4] = inhibition of 3D7 malaria parasite growth – strain 3D7 (AID 2306);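 also: 0% = DMSO wells and 100% = chloroquine plus artemisinin control wells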; conditions: P. falciparum 3D7 erythrocytic growth, LDH absorbance, 72 h; at 2 µM; stronger effect = higher value
[5] = molecular target: Calcium-dependent protein kinase 1 (Plasmodium falciparum (isolate 3D7)) (UniProt P62344); assay: PfCDPK1 kinase inhibitors, biochemical, TCAMS library (AID 1159585; cut-off not given, nearly all actives have IC50 up to about 0.98 µM;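 also: inhibitors leave more ATP so luminescence rises with inhibition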); conditions: recombinant PfCDPK1, Kinase-Glo ATP depletion luminescence
[6] = molecular target: Plasmodium falciparum protein kinase 6 (PK6, PF3D7_1337100) (UniProt Q8IDW1); assay: PfPK6 kinase inhibitors, biochemical, TCAMS library (AID 1159586); conditions: recombinant PfPK6, Kinase-Glo ATP depletion luminescence
[7] = molecular target: Protein kinase 7 (PK7), Plasmodium falciparum 3D7 (PF3D7_0213400) (UniProt Q7YTF7); assay: inhibition of Plasmodium PK7 catalytic activity – biochemical, TCAMS antimalarial set, Kinase-Glo luminescence (AID 1159587); conditions: recombinant PfPK7, Kinase-Glo ATP depletion luminescence
[8] = molecular target: Calcium-dependent protein kinase 4 (Plasmodium falciparum (isolate 3D7)) (UniProt Q8IBS5); assay: PfCDPK4 kinase inhibitors, biochemical, TCAMS library (AID 1159588; cut-off not given, nearly all actives have IC50 up to about 0.91 µM); conditions: recombinant PfCDPK4, Kinase-Glo ATP depletion luminescence
Calcium-dependent protein kinase 4 (Plasmodium falciparum (isolate 3D7)), sequence (Q8IBS5 whole entry, looked up): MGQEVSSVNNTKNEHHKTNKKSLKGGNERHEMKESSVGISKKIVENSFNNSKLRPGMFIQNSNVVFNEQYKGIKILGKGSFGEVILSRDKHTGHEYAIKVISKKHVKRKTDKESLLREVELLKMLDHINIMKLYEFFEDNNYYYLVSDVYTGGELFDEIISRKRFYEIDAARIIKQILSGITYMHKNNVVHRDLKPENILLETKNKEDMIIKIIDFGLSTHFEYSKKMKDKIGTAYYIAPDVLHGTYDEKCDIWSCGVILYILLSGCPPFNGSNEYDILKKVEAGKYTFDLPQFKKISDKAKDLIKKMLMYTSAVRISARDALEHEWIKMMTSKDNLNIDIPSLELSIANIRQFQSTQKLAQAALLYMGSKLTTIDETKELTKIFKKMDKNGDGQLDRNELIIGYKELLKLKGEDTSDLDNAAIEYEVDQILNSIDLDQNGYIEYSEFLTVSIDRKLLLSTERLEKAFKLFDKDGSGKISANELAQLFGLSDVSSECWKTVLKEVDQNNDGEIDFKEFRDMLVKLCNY

Plasmodium falciparum protein kinase 6 (PK6, PF3D7_1337100), sequence (Q8IDW1 1-305): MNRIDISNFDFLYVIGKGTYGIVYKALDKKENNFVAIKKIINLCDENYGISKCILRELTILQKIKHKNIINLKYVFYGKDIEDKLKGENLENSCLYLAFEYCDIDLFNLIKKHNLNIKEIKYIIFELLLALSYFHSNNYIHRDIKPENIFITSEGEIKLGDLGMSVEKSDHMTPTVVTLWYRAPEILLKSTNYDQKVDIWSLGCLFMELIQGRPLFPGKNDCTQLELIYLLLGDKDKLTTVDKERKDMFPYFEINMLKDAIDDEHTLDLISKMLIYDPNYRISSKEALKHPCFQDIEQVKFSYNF
Protein kinase 7 (PK7), Plasmodium falciparum 3D7 (PF3D7_0213400), sequence (Q7YTF7 1-343): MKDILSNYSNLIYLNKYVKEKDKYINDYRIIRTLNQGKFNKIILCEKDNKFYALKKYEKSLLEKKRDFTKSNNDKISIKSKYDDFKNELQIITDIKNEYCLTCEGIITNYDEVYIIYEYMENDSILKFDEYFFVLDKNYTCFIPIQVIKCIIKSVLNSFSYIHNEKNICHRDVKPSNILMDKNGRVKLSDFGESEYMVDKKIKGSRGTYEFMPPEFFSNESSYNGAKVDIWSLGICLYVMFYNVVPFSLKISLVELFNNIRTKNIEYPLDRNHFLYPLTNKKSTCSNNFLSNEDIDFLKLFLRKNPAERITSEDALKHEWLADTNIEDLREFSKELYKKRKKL
Calcium-dependent protein kinase 1 (Plasmodium falciparum (isolate 3D7)), sequence (P62344 whole entry, looked up): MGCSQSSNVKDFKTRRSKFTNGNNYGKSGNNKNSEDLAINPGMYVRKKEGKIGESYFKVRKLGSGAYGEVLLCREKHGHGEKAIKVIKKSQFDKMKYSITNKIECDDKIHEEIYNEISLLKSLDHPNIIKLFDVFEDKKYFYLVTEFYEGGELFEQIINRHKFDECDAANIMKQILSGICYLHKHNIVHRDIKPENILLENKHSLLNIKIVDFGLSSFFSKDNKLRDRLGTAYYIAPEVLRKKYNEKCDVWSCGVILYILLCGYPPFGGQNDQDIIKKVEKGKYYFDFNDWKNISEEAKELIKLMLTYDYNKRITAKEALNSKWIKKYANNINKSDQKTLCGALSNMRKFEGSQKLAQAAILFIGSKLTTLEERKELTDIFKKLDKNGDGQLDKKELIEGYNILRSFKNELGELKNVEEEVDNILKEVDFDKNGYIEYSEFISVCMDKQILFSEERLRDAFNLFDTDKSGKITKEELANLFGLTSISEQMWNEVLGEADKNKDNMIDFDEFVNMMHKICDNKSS
L-lactate dehydrogenase (Plasmodium falciparum (isolate CDC / Honduras)), sequence (Q27743 whole entry, looked up): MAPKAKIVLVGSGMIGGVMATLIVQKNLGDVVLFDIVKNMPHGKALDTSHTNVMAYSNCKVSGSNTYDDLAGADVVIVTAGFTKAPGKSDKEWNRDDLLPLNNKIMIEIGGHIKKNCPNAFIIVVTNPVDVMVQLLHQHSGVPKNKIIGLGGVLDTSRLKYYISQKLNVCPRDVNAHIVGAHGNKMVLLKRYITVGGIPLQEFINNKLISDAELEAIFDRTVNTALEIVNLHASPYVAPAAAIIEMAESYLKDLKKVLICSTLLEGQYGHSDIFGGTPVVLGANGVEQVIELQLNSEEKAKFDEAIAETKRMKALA

| SMILES | growth inhibition [1] | inhibition [2] | inhibition [3] | growth inhibition [4] | outcome [5] | outcome [6] | outcome [7] | outcome [8] |
| --- | --- | --- | --- | --- | --- | --- | --- | --- |
| O=C(C=Cc1ccc(-c2ccccc2)cc1)NC1CCC(CN2CCC(c3c[nH]c4ccccc34)CC2)CC1 (configuration not stated) | 85% (active) and 98% (active) | 43% (inactive) and 97% (active) | -7% (inactive) | 101% (active) | inactive | inactive | inactive | inactive |
| O=C(NC1CCC(CN2CCC(c3c[nH]c4ccccc34)CC2)CC1)c1cnn(-c2ccccc2)c1-c1ccccc1Cl (configuration not stated) | 11% (inactive) | 66% (active) | -6% (inactive) | 95% (active) | inactive | inactive | inactive | inactive |
| Cc1ccc2[nH]cc(C3CCN(CC4CCC(NC(=O)/C=C/c5ccc(Cl)c(Cl)c5)CC4)CC3)c2c1 (configuration not stated) | 46% (inactive) and 86% (active) | 29% (inactive) and 37% (inactive) | -10% (inactive) and 0% (inactive) | 101% (active) and 94% (active) | inactive | inactive | inactive | inactive |
| CC(Cc1ccc(OCCCCOc2ccccc2)cc1)NCCCc1nc2ccccc2[nH]1 (configuration not stated) | 67% (active) | 99% (active) | 3% (inactive) | 97% (active) | inactive | inactive | inactive | inactive |
| CC(=O)N(Cc1cccc(-c2ccc(CNCCc3ccccc3)cc2)c1)C1CCN(Cc2ccccc2)CC1 | 50% (active) | 32% (inactive) | -5% (inactive) | 99% (active) | inactive | inactive | inactive | inactive |
| CNC(=O)c1ccc2[nH]cc(C3CCN(CC4CCN(C(=O)/C=C/c5ccc(Cl)c(Cl)c5)CC4)CC3)c2c1 | 88% (active) | 3% (inactive) | 1% (inactive) | 100% (active) | inactive | inactive | inactive | inactive |
| O=C(c1cccs1)N(Cc1cccc(-c2ccc(CNC3CCCC3)cc2)c1)C1CCN(Cc2ccccc2)CC1 | 74% (active) | 20% (inactive) | 0% (inactive) | 90% (active) | inactive | inactive | inactive | inactive |
| O=C(/C=C/c1ccc(Cl)c(Cl)c1)NC1CCC(CN2CCC(c3c[nH]c4ccccc34)CC2)CC1 (configuration not stated) | 85% (active) | 27% (inactive) | 5% (inactive) | 101% (active) | inactive | inactive | inactive | inactive |
| CC(Cc1ccc(OCCCCOc2ccccc2)cc1)NCCC1CCCN1C (configuration not stated) | 98% (active) | 100% (active) | 3% (inactive) | 99% (active) | inactive | inactive | inactive | inactive |
| Oc1ccc(CN2CCN(CCOC(c3ccccc3)c3ccc(Cl)cc3)CC2)cc1Cl (configuration not stated) | 97% (active) | 11% (inactive) | -3% (inactive) | 98% (active) | inactive | inactive | inactive | inactive |
| COc1ccc(C[C@H](C)NC[C@H](O)c2cccc(Cl)c2)cc1F | 75% (active) | 6% (inactive) | -2% (inactive) | 89% (active) | inactive | inactive | inactive | inactive |
| COCCNCc1cccc(-c2ccccc2CN(C(=O)Nc2ccccc2)C2CCN(Cc3ccccc3)CC2)c1 | 51% (active) | 30% (inactive) | 1% (inactive) | 96% (active) | inactive | inactive | inactive | inactive |
| CC(Cc1ccc(-c2nc3ccccc3[nH]2)cc1)NCC(O)c1cccc(C(F)(F)F)c1 (configuration not stated) | 90% (active) | 33% (inactive) | 4% (inactive) | 97% (active) | inactive | inactive | inactive | inactive |
| Cc1ccc(/C=C/C(=O)NC2CCC(CN3CCC(c4c[nH]c5ccccc45)CC3)CC2)cc1C (configuration not stated) | 71% (active) and 91% (active) | 23% (inactive) and 38% (inactive) | 8% (inactive) and 4% (inactive) | 100% (active) and 101% (active) | inactive | inactive | inactive | inactive |
| CC[C@H]1CN2CC[C@@H]1C[C@H]2[C@H](O)c1cc(N2CCOCC2)nc2ccc(OC)cc12 | 99% (active) | 10% (inactive) | 3% (inactive) | 99% (active) | inactive | inactive | inactive | inactive |
| C[C@H](Cc1ccc(OCCCCCCOc2ccccc2)cc1)NC[C@H](O)c1cccc(Cl)c1 | 99% (active) | 21% (inactive) | 7% (inactive) | 93% (active) | inactive | inactive | inactive | inactive |
| COCCSc1ccc(CC(C)NCC(O)c2cccc(Cl)c2)cc1 (configuration not stated) | 73% (active) | 2% (inactive) | -1% (inactive) | 97% (active) | inactive | inactive | inactive | inactive |
| CCC1(C)CC(CCNCc2ccccc2O)(c2ccc(F)cc2)CCO1 (configuration not stated) | 32% (inactive) | 20% (inactive) | 6% (inactive) | 98% (active) | inactive | inactive | inactive | inactive |
| COc1ccc(-c2ccccc2)cc1NC(=S)NC1CCC(CN2CCC(c3c[nH]c4ccccc34)CC2)CC1 (configuration not stated) | 98% (active) and 95% (active) | 51% (active) and 27% (inactive) | -7% (inactive) and -5% (inactive) | 102% (active) and 100% (active) | inactive | inactive | inactive | inactive |
